In PubChem BioAssay:
Results with a measured potency or affinity are listed apart. The source made the active and inactive calls.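 How the source made its calls, unless noted: active means a dose-response fit showing signal loss, with half-maximal concentration no higher than twice the top tested dose; inconclusive means flat fit between 30% and 70% signal loss, or poor fit; inactive means the rest.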

Tests used:
[1] = inducers of Cryptococcus neoformans cell lysis, dose response, AK release luminescence, cherry-picks (AID 687000;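 active means fitted dose curve reaches 40% lysis signal rise at or below the highest valid concentration tested for that sample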;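 further: luminescent detection of adenylate kinase leaking from lysed yeast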)
[2] = HepG2 cell cytotoxicity, dose response, cytotoxicity control, cherry-picks, set 2 (AID 687002)
[3] = HeLa cell cytotoxicity, dose response, cytotoxicity control, ATP luminescence, cherry-pick samples (AID 687004;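 active means a fitted half-maximal concentration no higher than twice the top valid tested dose, with signal falling as cells die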)

Measured: outcome

CCCC[C@@H]1CNC(=S)N1CCc1cccc(F)c1
inactive: all assays above

CCC(C)c1ccc(NC(=S)N2CCN(c3ccccn3)CC2)cc1 (centres undefined)
inactive: all assays above

O=C(NC[C@@H]1[C@@H](c2ccccc2)[C@H](CO)N1C(=O)C1CCC1)NC1CCCC1
inactive: all assays above

C[C@H]1CN([C@@H](C)CO)S(=O)(=O)c2ccc(Br)cc2O[C@H]1CN(C)S(=O)(=O)c1ccccc1F
inactive: all assays above

Cc1noc(C)c1NC(=O)N(C)C[C@@H]1Oc2ccc(NC(=O)NC(C)C)cc2CC(=O)N([C@@H](C)CO)C[C@@H]1C
inactive: all assays above

O=C(C[C@H]1CC[C@@H]2[C@H](COC[C@H](O)CN2CC2CCOCC2)O1)NCc1ccc(Cl)cc1
inactive: all assays above

O=c1nc(-c2ccccc2)c2ccccc2[nH]1
inactive: all assays above

CNC[C@@H]1Oc2c(NS(=O)(=O)c3ccc(Cl)cc3)cccc2C(=O)N([C@H](C)CO)C[C@H]1C
inactive: all assays above

Cc1noc(C)c1S(=O)(=O)Nc1ccc2c(c1)C(=O)N([C@@H](C)CO)C[C@@H](C)[C@H](CN(C)Cc1ccc3c(c1)OCO3)OCCCC[C@H](C)O2
inactive: all assays above

Cc1cccc(-c2ccc([C@@H]3[C@@H](CO)N4CCCCN(S(=O)(=O)c5ccccc5C)C[C@@H]34)cc2)c1
inactive: all assays above

O=C(CSc1ncnc2c1cnn2-c1ccccc1)NCC1CCCO1 (centres undefined)
inactive: all assays above

CCCNC(=O)C[C@H]1CC[C@H]2[C@@H](COC[C@@H](O)CN2S(=O)(=O)c2ccc(Oc3ccccc3)cc2)O1
inactive: all assays above

O=C(Nc1ccc(N2CCOCC2)cc1N1CCOCC1)c1cccc([N+](=O)[O-])c1
inactive: all assays above

Cc1ccc(S(=O)(=O)N(C)C[C@H]2Oc3c(cccc3N(C)C)C(=O)N([C@@H](C)CO)C[C@H]2C)cc1
inactive: all assays above

O=C(c1cccnc1)N1C[C@H]2[C@@H](c3ccccc31)[C@@H](CO)N2C(=O)Nc1ccc(F)cc1
inactive: all assays above

Cc1ccccc1-n1ncc2c(SCC(=O)NCc3cccs3)ncnc21
inactive: all assays above

COCCNC(=O)C[C@H]1C=C[C@H](NS(=O)(=O)c2ccc(C)cc2)[C@@H](CO)O1
inactive: all assays above

Cc1cc(C)cc(OCC(=O)NC(C)c2ccccc2)c1 (centres undefined)
inactive: all assays above

CC(C)(C)SCCNC(=O)CN(c1ccccc1)S(=O)(=O)c1ccccc1
inactive: all assays above

O=C(COc1ccccc1)NCc1ccccc1
inactive: all assays above

O=C(c1ccco1)N1N=C(c2cccs2)CC1c1cc([N+](=O)[O-])ccc1O (centres undefined)
inactive: all assays above

O=C(NC(=S)Nc1ccccc1N1CCOCC1)c1ccc([N+](=O)[O-])cc1
inactive: all assays above

O=C(NC(=S)NCC1COc2ccccc2O1)c1ccccc1 (centres undefined)
inactive: all assays above

COc1ccccc1-c1ccc([C@H]2[C@H](C#N)N(C(=O)C3CC3)[C@H]2CO)cc1
inactive: all assays above

O=C(CCN1CCCCC1)NCC[C@@H]1CC[C@H](NC(=O)c2ccc(F)cc2)[C@@H](CO)O1
inactive: all assays above

C[C@H]1CN([C@@H](C)CO)C(=O)CCCn2cc(nn2)CO[C@@H]1CN(C)Cc1ccc(C(F)(F)F)cc1
inactive: all assays above

C[C@H]1CN([C@@H](C)CO)C(=O)Cc2cc(NS(=O)(=O)c3cn(C)cn3)ccc2O[C@@H]1CN(C)Cc1ccc(Oc2ccccc2)cc1
inactive: all assays above

COc1ccc(C#Cc2ccc3c(c2)O[C@H](CN(C)C(C)=O)[C@@H](C)CN([C@@H](C)CO)S3(=O)=O)cc1
inactive: all assays above

O=C(c1c(Cl)cccc1Cl)N1CCN(c2ccccn2)CC1
inactive: all assays above

CC(C)NC(=O)Nc1ccc2c(c1)C(=O)N([C@@H](C)CO)C[C@@H](C)[C@@H](CN(C)C(=O)NC1CCCCC1)OCCCC[C@H](C)O2
inactive: all assays above

C[C@H]1CN([C@@H](C)CO)C(=O)c2cc(C#CC3(O)CCCC3)cnc2O[C@@H]1CN(C)Cc1cccnc1
inactive: all assays above

CC(NC1CCCC1)C(=O)Nc1ccccc1-c1ccccc1 (centres undefined)
inactive: all assays above

C[C@@H]1CN([C@@H](C)CO)C(=O)c2cc(NC(=O)C3CC3)ccc2O[C@H]1CN(C)Cc1ccc2c(c1)OCO2
inactive: all assays above

O=C(c1ccco1)N1N=C(c2cccs2)CC1c1ccco1 (centres undefined)
inactive: all assays above

CN1C[C@@H]2C(c3ccc(C(F)(F)F)cc3)C3(c4ccccc4)CC2(C3)[C@H]1c1ccccc1 (some centres undefined)
inactive: all assays above

Cc1ccc(-n2ncc3c(SCC(=O)NNC(=O)C(C)C)ncnc32)cc1
inactive: all assays above

Cc1cccc(C)c1NC(=O)C1CCCCN1C (centres undefined)
inactive: all assays above

Cc1noc(C)c1NC(=O)N(C)C[C@H]1OCCCC[C@@H](C)Oc2ccc(NC(=O)NC(C)C)cc2C(=O)N([C@H](C)CO)C[C@H]1C
inactive: all assays above

Cc1ccc(/C=C2\SC(=S)N(NS(=O)(=O)c3ccc(C)cc3)C2=O)cc1
inactive: all assays above

COc1ccccc1NC(=O)c1cn(C)c(=O)c2cc(OC)c(OC)cc12
inactive: all assays above

CC(C)CC#Cc1cnc2c(c1)C(=O)N([C@@H](C)CO)C[C@@H](C)[C@@H](CN(C)C(=O)c1cccc(F)c1)O2
inactive: all assays above

CCOc1cc(CNC)ccc1OCC(=O)NC(C)(C)C
inactive: all assays above

C[C@@H]1CCCCO[C@@H](CN(C)C(=O)NC2CCCCC2)[C@H](C)CN([C@@H](C)CO)C(=O)c2cc(NS(=O)(=O)c3cn(C)cn3)ccc2O1
inactive: all assays above

O=C1CCC(C(=O)Nc2cccc3ccccc23)N1 (centres undefined)
inactive: all assays above

O=C(CCCNC(=O)c1ccc(Cl)cc1)Nc1nccs1
inactive: all assays above

CNC[C@@H]1Oc2ccc(NS(=O)(=O)c3ccc(Cl)cc3)cc2C(=O)N([C@H](C)CO)C[C@H]1C
inactive: all assays above

CCC(=O)N1CCCC1(C)C(=O)Nc1ccc(C)c(C)c1 (centres undefined)
inactive: all assays above

O=C(NC(=S)Nc1ccccc1[N+](=O)[O-])c1ccccc1
inactive: all assays above

COc1ccc(NC(=O)CSc2ncnc3c2cnn3Cc2ccccc2)cc1
inactive: all assays above

S=C(NCCc1cccc(Cl)c1)NC1CCCCC1
inactive: all assays above

CCOC(=O)CSc1ncnc2c1cnn2-c1ccc(Cl)cc1
inactive: all assays above

C[C@H]1CN([C@@H](C)CO)C(=O)Cc2cc(NC(=O)C3CC3)ccc2O[C@@H]1CN(C)C(=O)Nc1cccc2ccccc12
inactive: all assays above

CC=Cc1ccc2n(c1=O)C[C@@H]1[C@@H](CO)[C@H](C(=O)NCc3ccc4c(c3)OCO4)[C@H]2N1C(=O)C1CC1 (mixture of isomers)
inactive: all assays above

Cc1ccc(C(=O)NC(=S)Nc2cccc(NC(=O)c3ccccc3)c2)cc1[N+](=O)[O-]
inactive: all assays above

CCN(CC)C(=O)CSc1ncnc2c1cnn2-c1ccccc1
inactive: all assays above

CC(C)NC(=O)N(C)C[C@H]1Oc2c(NS(=O)(=O)c3ccc(Cl)cc3)cccc2C(=O)N([C@@H](C)CO)C[C@@H]1C
inactive: all assays above

CC(=O)c1cccc(NC(=S)NC2CCCCCCC2)c1
inactive: all assays above

Cc1ccc(OCC(=O)NC(C)c2ccccc2)cc1 (centres undefined)
inactive: all assays above
